From PubChem BioAssay (NCATS)
The list shows a part of the results. Inconclusive results are not listed. A number with no mark means an inactive call. Calls of active or inactive are those of the source. Calls follow the shape of the full dose curve.
% is scaled to controls: 0 for no effect and ±100 for the full control effect; potency is read from the fitted curve at half-maximal effect.

The compounds below were run against Polyprotein P1234 (Chikungunya virus (strain S27-African prototype)) (UniProt Q8JUX6) (assay: Selectivity profile for inhibitors of NSP2Pro chikungunya virus (CHIKV): Full length NSP2 enzyme counterscreen (CHIKV-NSP2) (AID 1964101; also: nearly all actives have a fitted effect of over 65% in size)). Settings: Full-length CHIKV NSP2 protease enzymatic counterscreen; series mostly up to 50.7 µM; activity change, negative = inhibition: at the top concentration.
Sequence of Polyprotein P1234 (Chikungunya virus (strain S27-African prototype)) (Q8JUX6 whole entry, looked up): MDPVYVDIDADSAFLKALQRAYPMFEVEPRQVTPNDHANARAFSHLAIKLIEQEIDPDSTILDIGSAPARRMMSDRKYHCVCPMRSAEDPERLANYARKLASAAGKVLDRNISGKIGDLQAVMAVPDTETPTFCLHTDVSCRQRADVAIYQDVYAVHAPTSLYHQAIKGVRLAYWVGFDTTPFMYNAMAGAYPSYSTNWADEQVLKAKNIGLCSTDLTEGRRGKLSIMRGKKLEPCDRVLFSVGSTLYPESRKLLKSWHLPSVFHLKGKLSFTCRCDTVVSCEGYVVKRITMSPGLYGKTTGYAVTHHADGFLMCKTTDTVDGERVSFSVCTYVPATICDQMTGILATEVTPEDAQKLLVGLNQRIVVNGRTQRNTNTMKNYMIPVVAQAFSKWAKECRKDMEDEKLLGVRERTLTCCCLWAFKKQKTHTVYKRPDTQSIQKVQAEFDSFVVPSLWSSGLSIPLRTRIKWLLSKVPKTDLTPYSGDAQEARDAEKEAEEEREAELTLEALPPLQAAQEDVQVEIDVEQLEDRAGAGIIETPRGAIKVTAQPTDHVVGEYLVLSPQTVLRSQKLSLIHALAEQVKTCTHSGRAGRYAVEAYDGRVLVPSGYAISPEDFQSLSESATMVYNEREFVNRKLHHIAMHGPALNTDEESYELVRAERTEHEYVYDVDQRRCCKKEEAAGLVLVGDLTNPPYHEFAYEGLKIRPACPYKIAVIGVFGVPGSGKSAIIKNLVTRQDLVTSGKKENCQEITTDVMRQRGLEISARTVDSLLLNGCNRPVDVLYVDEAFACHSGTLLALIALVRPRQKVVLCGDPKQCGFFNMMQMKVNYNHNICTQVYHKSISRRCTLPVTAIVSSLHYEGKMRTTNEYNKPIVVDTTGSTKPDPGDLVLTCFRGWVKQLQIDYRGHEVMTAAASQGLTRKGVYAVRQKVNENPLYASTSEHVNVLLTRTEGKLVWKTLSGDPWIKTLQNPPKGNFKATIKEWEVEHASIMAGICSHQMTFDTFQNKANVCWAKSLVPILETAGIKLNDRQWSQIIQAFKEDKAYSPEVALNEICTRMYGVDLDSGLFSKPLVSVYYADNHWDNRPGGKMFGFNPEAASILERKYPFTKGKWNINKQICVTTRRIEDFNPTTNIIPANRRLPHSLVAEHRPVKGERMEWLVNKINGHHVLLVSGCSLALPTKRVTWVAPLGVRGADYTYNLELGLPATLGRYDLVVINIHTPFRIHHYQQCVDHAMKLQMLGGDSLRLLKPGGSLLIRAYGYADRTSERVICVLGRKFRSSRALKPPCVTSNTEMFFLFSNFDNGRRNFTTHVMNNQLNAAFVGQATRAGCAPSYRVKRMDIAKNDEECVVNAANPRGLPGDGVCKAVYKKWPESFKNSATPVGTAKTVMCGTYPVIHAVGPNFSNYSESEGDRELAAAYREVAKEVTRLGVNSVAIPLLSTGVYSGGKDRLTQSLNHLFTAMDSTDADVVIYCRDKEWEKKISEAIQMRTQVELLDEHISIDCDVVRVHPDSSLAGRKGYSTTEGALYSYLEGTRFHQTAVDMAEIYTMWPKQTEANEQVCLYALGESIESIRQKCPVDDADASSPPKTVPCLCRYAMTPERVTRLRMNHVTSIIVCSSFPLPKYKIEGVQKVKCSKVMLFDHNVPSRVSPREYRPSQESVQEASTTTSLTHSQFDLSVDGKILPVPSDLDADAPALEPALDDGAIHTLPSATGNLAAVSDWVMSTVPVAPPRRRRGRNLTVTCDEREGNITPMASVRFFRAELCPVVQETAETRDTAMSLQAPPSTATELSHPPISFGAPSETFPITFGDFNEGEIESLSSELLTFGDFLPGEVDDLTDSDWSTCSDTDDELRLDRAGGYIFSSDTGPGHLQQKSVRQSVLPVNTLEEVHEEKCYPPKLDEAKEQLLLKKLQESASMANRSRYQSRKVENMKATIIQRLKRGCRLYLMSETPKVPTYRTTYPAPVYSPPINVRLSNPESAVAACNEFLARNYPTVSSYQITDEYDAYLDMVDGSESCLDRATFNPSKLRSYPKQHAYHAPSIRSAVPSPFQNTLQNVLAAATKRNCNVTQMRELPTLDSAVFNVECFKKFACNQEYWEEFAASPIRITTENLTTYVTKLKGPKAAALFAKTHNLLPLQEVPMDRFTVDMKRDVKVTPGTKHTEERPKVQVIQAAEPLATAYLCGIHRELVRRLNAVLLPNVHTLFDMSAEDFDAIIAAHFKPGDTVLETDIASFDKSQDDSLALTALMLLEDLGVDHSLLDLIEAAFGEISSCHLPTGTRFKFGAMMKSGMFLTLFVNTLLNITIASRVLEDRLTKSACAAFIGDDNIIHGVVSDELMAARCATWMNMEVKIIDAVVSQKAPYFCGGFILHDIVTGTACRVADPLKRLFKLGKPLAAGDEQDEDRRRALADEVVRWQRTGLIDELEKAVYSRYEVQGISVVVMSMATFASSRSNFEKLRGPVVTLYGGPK
Excerpt: PI: Natalia J. Martinez Ph.D.
National Center for Advancing Translational Sciences (NCATS),
National Institute of Health (NIH), Rockville, Maryland
Chikungunya virus (CHIKV) is a mosquito-borne RNA virus that has emerged as one of the most important global arboviral threats in the last decade. Although the first CHIKV vaccine has recently been FDA approved for use in healthy adults at increased risk, to date, there are no available antiviral drugs for CHIKV infection. CHIKV nsP2 protease plays a crucial role in the processing of the viral polypeptide precursor to release enzymes required for viral replication, thus making it a promising drug target for antiviral discovery. Here, we established a high-throughput pipeline to identify small molecule inhibitors of nsP2 proteolytic activity. The pipeline is composed of a suite of 1,536-well in vitro assays to support quantitative high-throughput (qHTS) screening campaigns. Specifically, we developed a fluorescence resonance energy transfer (FRET)-based assay using a fluorogenic peptide substrate encompassing an endogenous cleavage site and purified recombinant protease domain (nsP2pro). Using this assay, we interrogated ~37,000 small molecules, including those in drug repurposing libraries as well as chemically diverse and medicinal chemistry-friendly compounds. Hits were selected for follow-up validation against full-length nsP2 and an additional peptide. FRET-based 1,536-well assays for papain, hepatitis C virus NS3-4A, and human furin proteases were implemented to characterize compound selectivity. […] Novel compounds were identified to be potential nsP2 inhibitors and molecular docking analyses were performed to explain the binding mode of selected hits. In vitro antiviral activity was evaluated for a subset of compounds using a high-throughput CHIKV infection assay. To our knowledge, the pipeline presented here is unprecedented for CHIKV antiviral discovery research.
PROTOCOL TABLE (as described by Inglese J, Shamu CE and Guy RK. 2007)
SEQUENCE No. (e.g., 1, 2, 3, etc.); […] (e.g., Cells, Incubation, Reagent, etc.); VALUE; DESCRIPTION.
1; Control / Compound; 20 nL; Echo 655 acoustic dispenser, Greiner 1536-well solid bottom black plate.
2; Enzyme; 4 uL; BioRAPTR FRD liquid dispenser (Beckman Coulter).
3; Incubation; 15 min; room temperature.
4; Reagent; 4 uL; 2.5 uM Peptide 2 substrate.
5; Incubation; 1 hr; room temperature.
6; Detection; Fluorescence; WiewLux microplate reader (PerkinElmer), 525 nm excitation, 598/25 nm emission.
NOTES (numbers refer to sequence numbers above).
1. Briefly, 20 nL DMSO, positive control ZnAc (20nM final concentration), and test compounds were transferred into a 1,536-well solid bottom black plate (789176-F, Greiner One) via Echo 655 acoustic dispenser (Beckman Coulter). For primary screens, compounds were tested at 7 concentrations, 1:3 dilution points ranging from 25 uM to 34 nM. Follow-up confirmatory screens were carried out at 11 concentrations, 1:3 dilution points from 25 uM to 0.42 nM.
2. Four uL NSP2 full length enzyme mix (150 nM final concentration) in 10 mM Tris-HCl pH 8.0 with 0.01% Tween 20 assay buffer was dispensed into the plate using a BioRAPTR FRD liquid dispenser (Beckman Coulter).
3. The plate was incubated at room temperature (protected from light) for 15 min
4. Four microliter of peptide 2 substrate (2.5 uM final concentration) in assay buffer was added to the plate.
5. After 1 hour, plates were immediately read on a ViewLux high-throughput CCD imager (Exposure = 10 sec, Gain = High, Speed = Slow, Binning = 2X). The above assay was also incorporated in the NCATS HTS facility41, which allowed for robotic liquid and compound dispensing, microplate handling, and fluorescence reading.
Inglese J, Shamu CE and Guy RK, Reporting data from high throughput screening of small molecule libraries, Nature Chemical Biology, 2007, 3(8): 438-441. doi.org/10.1038/nchembio0807-438.
With `C=CC(=O)c1ccc2ccccc2c1` the Potency was 11.6 µM (active).
For `CO[C@]1(NC(=O)CSC(F)F)C(=O)N2C(C(=O)O)=C(CSc3nnnn3CCO)CO[C@H]21`, the “activity change, negative = inhibition” value was -12.8%.
For `Cn1nnnc1Sc1ncnc2n[nH]c(-c3cccc(S(C)(=O)=O)c3)c12`, the Potency was 15.8 µM (active).
With `CCC(C)C(=O)OC1C(C)C2(O)C(C=C(CO)CC3(O)C(=O)C(C)=CC32)C2C(C)(C)C12OC(=O)C(C)C` (centres undefined) the “activity change, negative = inhibition” value was -7.57% [at 17.3 µM].
In the case of `COC([CH2][Hg])CNC(=O)c1ccccc1OCC(=O)O` (centres undefined), the Potency was 18.3 µM (active).
For `C[C@@H]1C[C@@H](O)[C@@]23CO[C@]2(CO)C[C@@H](O)CC3[C@@]12CC(c1ccoc1)OC2=O` (some centres undefined), the “activity change, negative = inhibition” value was 4.95% [at 33.5 µM].
In the case of `Oc1ccc(OC2CCCCO2)cc1` (centres undefined), the “activity change, negative = inhibition” value was -1.39%.
`N#CSc1cc(SC#N)c(N)nc1N` was tested, and the Potency was 1.03 µM (active).
In the case of `CCOc1ccc(N(Cc2ccccc2)C(=O)c2nc(S(C)(=O)=O)ncc2Cl)cc1`, the Potency was 14.6 µM (active).
